Most compounds without a hit are left out; they make up all but 1.4% or so of the library.
PV pol inh = poliovirus RdRp elongation inhibitors, primary screen, biochemical, fluorescence polarization, total intensity | % elongation, % (compound at 16.7 µg/mL) | AID 588519, 2011 | Genome polyprotein (Poliovirus type 1 (strain Mahoney)), P03300 | poliovirus polymerase elongation; stronger effect = lower value | 150,000 tested, 0.66% active; in the data active = % elongation below about 90%
MbtI inh = MbtI salicylate synthase inhibitors, primary screen, biochemical, fluorescence intensity. AID 493033, 2011. purified MbtI enzyme, fluorescence intensity read-out. 100,000 tested, 0.89% active. inhibition, % (no concentration beside the values); in the data active = inhibition mostly above about 56%, no sharp cut-off; inactive = mostly below about 77%
Target sequence (P9WFX0 whole entry, looked up): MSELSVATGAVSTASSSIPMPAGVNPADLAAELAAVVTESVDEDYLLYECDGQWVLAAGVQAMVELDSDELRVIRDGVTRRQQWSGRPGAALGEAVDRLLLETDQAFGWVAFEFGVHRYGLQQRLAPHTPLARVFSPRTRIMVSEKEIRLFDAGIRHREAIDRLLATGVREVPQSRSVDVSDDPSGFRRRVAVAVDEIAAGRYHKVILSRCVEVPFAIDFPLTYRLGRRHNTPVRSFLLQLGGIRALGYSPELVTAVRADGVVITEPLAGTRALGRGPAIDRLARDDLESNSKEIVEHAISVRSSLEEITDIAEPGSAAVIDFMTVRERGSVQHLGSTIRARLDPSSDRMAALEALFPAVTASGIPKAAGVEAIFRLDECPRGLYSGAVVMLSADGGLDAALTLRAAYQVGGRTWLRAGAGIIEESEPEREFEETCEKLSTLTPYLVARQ
AID504770 = growth inhibition of E. coli YBA685, primary screen, V. cholerae RctB inhibitors; E. coli YBA685 rctB-dependent plasmid, OD600 growth, 3 h; stronger effect = lower value; z-score (test concentration not listed); 130,000 tested, 0.27% active; AID 504770, 2011; in the data active = z-score below about -2, passing the limit was not always enough
MenB inh = M. tuberculosis MenB inhibitors, primary screen, biochemical, absorbance | 1,4-dihydroxy-2-naphthoyl-CoA synthase (Mycobacterium tuberculosis (strain ATCC 25618 / … | MenB enzyme assay, absorbance read-out | inhibition, % (concentration not given with the values) | 100,000 tested, 0.43% active; in the data active = inhibition above about 21%, passing the limit was not always enough
Of the large screens only hits and unclear results are named; the others gave an inactive call.

Cn1c(CCC(=O)NCc2ccc(F)cc2)nc2cc(S(=O)(=O)N3CCCCC3)ccc21	none (no result: PV pol inh)
Fc1ccc(Cn2[nH]nnc2=S)cc1	MbtI inh 68.8
CC(C)S(=O)(=O)C1=NSC2=NC(=O)/C(=C\c3ccco3)C(=N)N21	PV pol inh 79.0
CCC(C)n1c(=O)[nH]c2c1c(=O)n(C)c(=O)n2C (stereo unspecified)	none (no result: PV pol inh, MenB inh)
O=C(Oc1cc(Cl)cc(Cl)c1)C12CC3CC(CC(C3)C1)C2	none
CCOC(=O)c1cnc2ccccc2c1NCCc1ccccc1	none
CC12CN3CC(C)(C1O)C(O)C(C)(C3)C2O (stereo unspecified)	PV pol inh 86
Cc1cccc(NC(=O)CSc2nnc(C)c(=O)[nH]2)c1	none (no result: MbtI inh, AID504770, MenB inh)
CCn1c(=S)sc2nc(C)sc21	MbtI inh 101
CCC(CO)Nc1ncnc2nc[nH]c12 (stereo unspecified)	none (no result: PV pol inh, MbtI inh, MenB inh)
Cc1cn([C@H]2C[C@H](N=[N+]=[N-])[C@@H](CO)O2)c(=O)[nH]c1=O	AID504770 -2.45
c1ccc(-c2nc(N3CCCCC3)c3ccccc3n2)cc1	MenB inh 33
CSc1nc(C)nc(Nc2cccc(C(F)(F)F)c2)c1C#N	none
N/C(=N\N=C1CCCCCC1)SCn1nnc2ccccc2c1=O	PV pol inh 90
FC(F)(F)c1cnc(-n2cc(C3OCCO3)c3ccccc32)c(Cl)c1	none (no result: PV pol inh, MbtI inh, MenB inh)
O=C1CC2(O)CCC1(c1ccccc1)CC2	none
O=C(CSC1=NCCc2ccccc21)c1ccccc1Cl	PV pol inh 68
CCOC(=O)/C(C#N)=C1\CC2CCC1(C)C2(C)C (stereo unspecified)	MbtI inh 84
CCOC(=O)CCc1c(C)nc2ncnn2c1C	none (no result: PV pol inh, MenB inh)
COc1ccc2c(c1)nc(SCC(=O)C(C)(C)C)n2C	MbtI inh 53
O=C1C=CC(=O)N1c1ccc2ccccc2c1	MbtI inh 99.6
CCOc1ccc2oc(=O)cc(CN(Cc3ccco3)C3CCCC3)c2c1	none
O=C1CSc2nnc(-c3cccs3)n21	PV pol inh 57
Cn1cc(S(=O)(=O)CC(=O)Nc2ccccc2)c2ccccc21	none (no result: PV pol inh, MbtI inh, MenB inh)
O=C(CCS(=O)(=O)c1ccccc1)N(Cc1ccccn1)c1nc2ccccc2s1	MbtI inh 71.0
CCOC(=O)CCc1c(CC(=O)OCC)c[nH]c1/C=N/O	PV pol inh 50
CC1CCN(C(=O)c2cc3c(=O)[nH]c4ccccc4c3s2)CC1	none
COc1cccc(C(=O)Nc2cc3cc(OC)ccc3oc2=O)c1	PV pol inh 85.0 (no result: MbtI inh, AID504770, MenB inh)
O=c1c(Cl)c(N2CCN(c3ccccn3)CC2)cnn1-c1nc2ccccc2o1	none (no result: PV pol inh, MbtI inh, MenB inh)
CC1(c2ccccc2)CCC(=O)O1 (stereo unspecified)	none (no result: PV pol inh, MenB inh)
CC(C)Cc1csc2ncnc(NCCO)c12	PV pol inh 88
O=C(NNc1ccccc1)C(F)(F)F	none
O=S(=O)(/N=c1/cc(-c2ccccc2)ss1)c1ccccc1	none (no result: MbtI inh)
C/C(N)=C(/C#N)C(=O)CSc1n[nH]c(-c2cccs2)n1	none
Cc1[nH]n(-c2nc3ccccc3s2)c(=O)c1C1OC(=O)c2ccccc21 (stereo unspecified)	MbtI inh 95
COc1cc(/C=C/C(=O)O)ccc1OCC(=O)N1CCN(CC(=O)NC(C)(C)C)CC1	none
COc1ccc(-c2oc3ncn4nc(COc5ccc(Cl)cc5)nc4c3c2-c2ccc(OC)cc2)cc1	PV pol inh 55 (no result: MbtI inh, AID504770, MenB inh)
O=C(Nc1ccc2c(c1)OCCO2)c1ccccc1CSc1nc2ccccc2o1	none
CC(=O)Nc1ccc(OCC(O)CN2CCCC2)cc1 (stereo unspecified)	none (no result: PV pol inh, MbtI inh, MenB inh)
Cc1nc(-c2cccs2)cs1	none (no result: MenB inh)
O=C(CSC1=NCCc2ccccc21)c1ccc(-c2ccccc2)cc1	PV pol inh 83
O=C(O)Cc1n[nH]c(=O)c2ccccc12	MenB inh 36.6
O=C(OCC(=O)N1CCc2ccccc2C1)c1ccccc1	PV pol inh 84.0
NC1(N)OC(CN2C(=O)c3ccccc3C2=O)CS1 (stereo unspecified)	none
CC1(C)CCC2=C(O1)c1ccccc1C(=O)C2=O	PV pol inh 89 (no result: AID504770)
OCCP(c1ccccc1)c1ccccc1	MenB inh 61
CN(c1ccc(O)cc1)c1nc(O)c(C2=c3ccccc3=NC2=O)s1	none
CN1C(=O)NC2NC(=O)N(C)C21 (stereo unspecified)	none
COC(=O)c1c(NC(=O)C2CCCC2)sc2c1CCCC2	PV pol inh 82 (no result: MbtI inh)
CN(C)CCCNc1nn2c(=O)c3ccccc3nc2c2ccccc12	PV pol inh 82
Cc1[nH]n(-c2nc3ccccc3s2)c(=O)c1C	none
O=C(O)CSCC(=O)Nc1cccc2ccccc12	MenB inh 35.8
NC(=O)N/N=C/c1ccc([N+](=O)[O-])o1	AID504770 -3.5
O=C(COC(=O)C12CCC(=O)N1c1ccccc1C(=O)N2C1CC1)Nc1ncc(Cl)cc1Cl (stereo unspecified)	none
Cc1ccc(CNC(=O)C2CCN(S(C)(=O)=O)CC2)cc1	none
Nc1ncc(N=Nc2cc(C(=O)O)ccc2Cl)s1	none
CCOc1ccc(NC(=O)CC(=O)Nc2ccc(OCC)cc2)cc1	none
CCC/C(O)=C1\C(=O)CC(C)(C)CC1=NCCc1ccc(OCC)c(OCC)c1	none (no result: MbtI inh)
CC(=NCc1cccnc1)c1c(C)[nH]n(-c2nc3ccccc3s2)c1=O	MenB inh 34.4
CCc1ccc(NC(=O)c2cc3cc4ccc(OC)cc4nc3o2)cc1	none
COc1ccc(CCCc2nnc(SCC(=O)Nc3ccccc3)o2)cc1C	none
O=C(N/N=C/c1ccc(O)cc1)Nc1cccc2nsnc12	MenB inh 37
Cc1ccc(NC(=O)c2c(Cl)nc3sccn23)cc1NC(=O)c1c(Cl)nc2sccn12	none
CN(C)C(=O)COC(=O)c1cc2ccccc2oc1=O	none
Cc1ccc(/C=C2\CC/C(=C\c3ccc(C)o3)C2=O)o1	MbtI inh 99.0
COc1ccc(CCN(C)c2nc(N)c3c(N)nc(SCC(=O)O)cc3c2C#N)cc1OC	PV pol inh 72
CN(C)C(=O)c1ccccc1NS(=O)(=O)c1ccc(F)cc1	none
O=C1Nc2ccccc2-c2ccccc2N1	none
CCOc1ccc(N2C(=O)/C(=C/c3cccs3)C(=O)N(c3ccccc3)C2=S)cc1	MbtI inh 73
COc1ccc2nc3oc(C(=O)NCCC4=CCCCC4)cc3cc2c1	AID504770 -5.2
O=C(CSc1ncc(C(F)(F)F)cc1Cl)N1CCNC1=O	MbtI inh 58
COc1cccc(C2=NS(=O)(=O)N(C)C(C(=O)Nc3cccc(O)c3)=C2)c1	PV pol inh -16 (no result: MbtI inh, AID504770, MenB inh)
COc1ccc(C(C(=O)NCc2ccccc2)N(Cc2ccco2)C(=O)c2cnccn2)cc1 (stereo unspecified)	MenB inh 36
Cc1sc(NC(=O)C2CC2)c(C#N)c1C	MbtI inh 90
Cc1sc2nc(CCl)[nH]c(=O)c2c1C	none (no result: MenB inh)
Cc1cccc(NC(=O)c2c(NC(=O)c3ccccc3)sc3c2CCCC3)c1	PV pol inh 75 (no result: MbtI inh, AID504770, MenB inh)
O=C1N=c2ccccc2=C1c1sc(=O)[nH]c1O	none
Oc1ccc(C(=S)N2CCN(c3cccc(Cl)c3)CC2)cc1	MbtI inh 59.2
CCOC(=O)C1CCCN(Cn2nnn(-c3ccc(OC)cc3)c2=S)C1 (stereo unspecified)	PV pol inh 79, MbtI inh 63
CCOC(=O)CN1CSC2=C(C#N)C(c3ccc(OC)cc3)CC(=O)N2C1 (stereo unspecified)	none
Brc1csc(CNCCc2ccco2)c1	PV pol inh 86
CCCn1c(=O)n(Cc2ccc(Br)cc2)c2ccccc21	none
CC(C)n1c2ccccc2c2n[nH]c(=S)nc21	none
